Experimental data taken from the supplement of paper PMC6555819.

System: PPARg:RXRa IVT, anti-PPARg (NR concentration 270 nM, RXRa partner concentration 90 nM)
Experiment: PBM binding z-score (relative to random genomic background probes); higher = stronger binding; sequences stand for … in GC…GCGATTGACAGCGTAGAATGAAGG
Outline: (§1)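 Probes were double-stranded and carried 34-nt variable regions with direct-repeat seeds, single-nucleotide variants, half-site ablations and random human genomic background sequences, printed on custom Agilent 4×180K protein-binding microarrays. Arrays were incubated 1 h with ligand-free nuclear receptor dimers in PBS pH 7.4, 2% milk, 0.02% Triton X-100, 1 mM DTT, 0.2 mg/mL BSA and 0.4 mg/ml salmon testes DNA. Antibodies against each partner (one per run) detected binding, and scanned fluorescence was regression-normalized. Binding z-scores use the random background probes as reference.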

Sequence | PBM binding z-score
TCTTGTAGGTCAGCAGGTTAAGAAAGCTGGCCAA | 7.39
TAGCCTAGGTCATTCAGGGCCCAGTATAGAAAGC | 2.54
AATATAGGGTCACTAGGCCAGAGTAGGTACGAAT | 6.14
CCTCCGAGGACAACAGGAGGTCAGAGCTGCCAGA | 0.335
CCTAGCTGGTCAAGGTCACACACGCTATAGGTAC | 2.8
ATCGAAAGGTCGTCAGGTGAGTATACAGAAAGGC | 2.18
ATCGAAAGGTCGTGAGGTGAATATACAGAAAGGC | 2.93
TGAATGAGGTTATAAGAGCAGGGAACGTTGCAAA | 1.65
CCTAGTTGGCCAGGAGGTCACACACCGGATATGA | 2.22
AGTCAAAGTTCACTAGGTAACGTCAGATTCAGCT | 4.95
AGAACGAGGGCACGCTGAGTAGATAGCAGAGTAG | 3.83
TCAGACAGGTGATGGTAACTCAGGTACGCAGTCG | 0.496
CCTCGGAGGACAAGAGGAGGTCAGAGCTGCCAGA | 0.408
ATATGTAGGTTATCGGGTAATTCAGTTTGCGCAT | 7.39
GCTATTAGTTGAAAGCGCAACCGAATGATTCTCG | -0.176
CGGCAAAGTTCAAGGTAACGTAACAGAAAGCAGC | 1.56
ATACCAAGGTGATCGTGAGGTTGTTGATACTAAC | 0.997
ACAGACAGGTGAGTGAAGGTACCTCAGCTGGACG | 0.143
GGAACGACGGCATTCGAGTTGATAGCATGGCGAT | -0.897
TCGCGTAGGTTACCAATGGGGCATTCAGCTTTCT | 0.245

Sequence | PBM binding z-score
TTACCAAGGTAAGCTGAGGTCGTTGATCCAACTC | 0.407
CCTACTGGGCCACGAAAGGTCAGTGATTCAGTGA | 5.84
GCTTCTAGATCAAGGTTAAGAAAGACTAAGCTAA | 0.862
ACGATTAGTTGAGACGAGGGCAACCGATAGGTTG | 0.112
ATATGTAGGTGAGCTGGGGTCATTCAGACTAGGC | 7.41
CCTAGTTGGTCAGGAGGTCTCACACCGGATATGA | 1.02
CTCGAAAGGTCGTGCTCAGGTGAGGATACCAAAC | 1.73
CCGGCTGGGGCAAGGTTACCATAACGCACAGCCA | 0.466
CCGACTGGGGCATAAGGTTACCATAAGCCAGCCC | 3.01
GCGACTGGGGCACAGCAGGTTACCATAAGGTTGG | 4.28
AGTCAAAGTTAAGGACGAGGTAACGTAAAGCACG | 0.576
CGTCCAAGGTCAACGTCAGTGAAAGAGACTCGAA | 3.71
ACAGACAGGTGAGTGAATGTAACTCAGCTGGACG | 0.325
GCTGCTAGGTCAACTGATGGTCAGATAAAGCTCG | 4.14
TGAATGAGGTTATAGGATCAGGGAACGTTGCAAA | 2.21
TAGTCTAGGTCATTGGGCCAGTATAGTACGCATC | 6.49
CCAACTGGGCCAAAGGTCATTGATTCCAATGCTC | 7
AGCCAAAGTTCATCTAGGTAACGTAAGATATGCT | 3.45
TCATATAGGTCATACAGGTGAAAGTCGGCATCTA | 6.78

System: PPARg DBDmut:RXRa IVT, anti-PPARg (DBD mutation: PPARg1 K132A/R137A, NR concentration 270 nM, RXRa partner concentration 90 nM)
Experiment: as above
Outline: as §1

Sequence | PBM binding z-score
TCTTGTAGGTCAGCAGGTTAAGAAAGCTGGCCAA | 2.94
TAGCCTAGGTCATTCAGGGCCCAGTATAGAAAGC | 0.246
AATATAGGGTCACTAGGCCAGAGTAGGTACGAAT | 2.32
CCTCCGAGGACAACAGGAGGTCAGAGCTGCCAGA | -1.15
CCTAGCTGGTCAAGGTCACACACGCTATAGGTAC | 0.834
ATCGAAAGGTCGTCAGGTGAGTATACAGAAAGGC | 2.81
ATCGAAAGGTCGTGAGGTGAATATACAGAAAGGC | 1.73
TGAATGAGGTTATAAGAGCAGGGAACGTTGCAAA | 0.835
CCTAGTTGGCCAGGAGGTCACACACCGGATATGA | 0.522
AGTCAAAGTTCACTAGGTAACGTCAGATTCAGCT | 1.36
AGAACGAGGGCACGCTGAGTAGATAGCAGAGTAG | 1.29
TCAGACAGGTGATGGTAACTCAGGTACGCAGTCG | -0.328
CCTCGGAGGACAAGAGGAGGTCAGAGCTGCCAGA | -0.899
ATATGTAGGTTATCGGGTAATTCAGTTTGCGCAT | 1.87
GCTATTAGTTGAAAGCGCAACCGAATGATTCTCG | -0.265
CGGCAAAGTTCAAGGTAACGTAACAGAAAGCAGC | -1.51
ATACCAAGGTGATCGTGAGGTTGTTGATACTAAC | 0.831
ACAGACAGGTGAGTGAAGGTACCTCAGCTGGACG | -0.279
GGAACGACGGCATTCGAGTTGATAGCATGGCGAT | -0.871
TCGCGTAGGTTACCAATGGGGCATTCAGCTTTCT | -1.11

Sequence | PBM binding z-score
TTACCAAGGTAAGCTGAGGTCGTTGATCCAACTC | -0.293
CCTACTGGGCCACGAAAGGTCAGTGATTCAGTGA | 1.69
GCTTCTAGATCAAGGTTAAGAAAGACTAAGCTAA | -0.0506
ACGATTAGTTGAGACGAGGGCAACCGATAGGTTG | 0.232
ATATGTAGGTGAGCTGGGGTCATTCAGACTAGGC | 3.98
CCTAGTTGGTCAGGAGGTCTCACACCGGATATGA | -0.277
CTCGAAAGGTCGTGCTCAGGTGAGGATACCAAAC | -0.368
CCGGCTGGGGCAAGGTTACCATAACGCACAGCCA | -1
CCGACTGGGGCATAAGGTTACCATAAGCCAGCCC | -0.979
GCGACTGGGGCACAGCAGGTTACCATAAGGTTGG | -0.331
AGTCAAAGTTAAGGACGAGGTAACGTAAAGCACG | -0.425
CGTCCAAGGTCAACGTCAGTGAAAGAGACTCGAA | 0.344
ACAGACAGGTGAGTGAATGTAACTCAGCTGGACG | -0.206
GCTGCTAGGTCAACTGATGGTCAGATAAAGCTCG | -0.121
TGAATGAGGTTATAGGATCAGGGAACGTTGCAAA | 0.833
TAGTCTAGGTCATTGGGCCAGTATAGTACGCATC | 2.81
CCAACTGGGCCAAAGGTCATTGATTCCAATGCTC | 0.378
AGCCAAAGTTCATCTAGGTAACGTAAGATATGCT | 1.13
TCATATAGGTCATACAGGTGAAAGTCGGCATCTA | 2.18
